Assay results reported in PubChem BioAssay (NCI).
Compounds without any hit were thinned out: in the full panel of roughly 79,000, 15% have a hit. Calls of active or inactive are those of the source. No stated cut-off is given here; in the data, active means growth inhibition above about 70%; inactive means the rest.

Tests used:
[1] = NCI Yeast Anticancer Drug Screen. Data for the rad52 strain (AID 147);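 further: 0% = growth of vehicle-treated control cultures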; settings: S. cerevisiae rad52 mutant growth inhibition, stronger effect = higher value
In short: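 Compounds are applied to a genetically defined yeast strain lacking normal DNA damage repair, and inhibition of growth is expressed relative to cultures given vehicle only.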

[2] = NCI Yeast Anticancer Drug Screen. Data for the wt1 strain (AID 149);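 further: 0% = growth of vehicle-treated wt1 cultures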; settings: S. cerevisiae wt1 strain (SPY 50644) growth inhibition, stronger effect = higher value
In short: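 Vehicle-normalised growth inhibition; strain wt1; compound exposure.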

[3] = NCI Yeast Anticancer Drug Screen. Data for the rad50EPP+ strain (AID 151);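 further: 0% = growth of vehicle-treated control cultures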; settings: S. cerevisiae rad50 mutant strain, stronger effect = higher value
In short: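 Compounds were applied to the rad50EPP+ yeast strain, which bears a defined DNA repair alteration, and growth inhibition was determined relative to vehicle-treated cultures.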

[4] = NCI Yeast Anticancer Drug Screen. Data for the mgt1 strain (AID 153); settings: S. cerevisiae mgt1 mutant growth inhibition, stronger effect = higher value
In short: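 Strain: mgt1 yeast, one of a set carrying defined DNA damage repair or cell cycle control alterations. Compound-treated growth compared with vehicle.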

[5] = NCI Yeast Anticancer Drug Screen. Data for the rad50 strain (AID 155);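 further: 0% = growth of vehicle-only cultures of the same strain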; settings: S. cerevisiae rad50 strain growth inhibition, stronger effect = higher value
In short: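 A DNA repair-deficient yeast mutant serves as the test organism; compound-induced growth inhibition is calculated against vehicle-treated cells.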

[6] = NCI Yeast Anticancer Drug Screen. Data for the mec2-1 strain (AID 157); settings: S. cerevisiae mec2-1 strain, stronger effect = higher value
In short: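 Strain: mec2-1 (DNA repair/cell cycle alteration). Compound exposure, then growth measured; inhibition expressed relative to vehicle.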

[7] = NCI Yeast Anticancer Drug Screen. Data for the sgs1 mgt1 strain (AID 161);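 further: 0% = growth of cultures given vehicle only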; settings: S. cerevisiae sgs1 mgt1 strain, stronger effect = higher value
In short: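 Genetically altered yeast, compound exposure, growth inhibition relative to vehicle.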

[8] = NCI Yeast Anticancer Drug Screen. Data for the CLN2oe strain (AID 163);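 further: 0% = growth of vehicle-only control cultures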; settings: S. cerevisiae CLN2oe strain, stronger effect = higher value
In short: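 Growth of a genetically modified yeast strain is measured after compound exposure and compared with cultures given vehicle alone.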

[9] = NCI Yeast Anticancer Drug Screen. Data for the cln2 rad14 strain (AID 165);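 further: 0% = growth equal to vehicle treated cultures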; settings: S. cerevisiae cln2 rad14 strain, stronger effect = higher value
In short: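 Compounds are applied to the cln2 rad14 yeast strain, and growth is then compared with that of vehicle-treated cultures to give inhibition.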

[10] = NCI Yeast Anticancer Drug Screen. Data for the bub3 strain (AID 167); settings: S. cerevisiae bub3 mutant strain, stronger effect = higher value
In short: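 Inhibition values come from growth of compound-treated mutant yeast normalised to vehicle-treated controls.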

[11] = NCI Yeast Anticancer Drug Screen. Data for the mlh1 strain (AID 171);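 further: 0% = growth of vehicle-treated control cultures of the same strain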; settings: S. cerevisiae mlh1 strain growth inhibition, stronger effect = higher value
In short: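 Growth of the mutant yeast strain after compound exposure, expressed as inhibition relative to vehicle-only controls.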

[12] = NCI Yeast Anticancer Drug Screen. Data for the sgs1 strain (AID 173);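 further: 0% = growth of vehicle-only control cultures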; settings: S. cerevisiae sgs1 mutant, stronger effect = higher value
In short: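 Growth of a yeast strain bearing a defined genetic alteration is measured after compound treatment. Inhibition is expressed relative to vehicle-only controls.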

[13] = NCI Yeast Anticancer Drug Screen. Data for the mlh1 rad18 strain (AID 175); settings: S. cerevisiae mlh1 rad18 strain growth inhibition, stronger effect = higher value
In short: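 Read-out is yeast growth inhibition, calculated against vehicle-only controls. The compound was applied to a strain engineered with DNA damage repair alterations.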

[14] = NCI Yeast Anticancer Drug Screen. Data for the rad18 strain (AID 177); settings: S. cerevisiae rad18 mutant growth inhibition, stronger effect = higher value
In short: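 Growth of the mutant yeast strain after compound exposure, normalised to vehicle-only cultures.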

[15] = NCI Yeast Anticancer Drug Screen. Data for the wt2 strain (AID 169);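 further: 0% = growth of vehicle-treated yeast cultures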; settings: S. cerevisiae wt2 strain growth inhibition, stronger effect = higher value
In short: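 This strain belongs to a panel of yeast strains with defined genetic alterations in DNA damage repair or cell cycle control. Compounds are applied, and growth inhibition is measured against vehicle-treated cultures.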

[16] = at 5.0 µM (retest, dose inferred, filed as 0.5)
[17] = at 50.0 µM (retest, dose inferred, filed as 5.0)

Measured: growth inhibition

CN(N=O)C(=O)Nc1ccc(C(=O)O)cc1
inactive: [1]; at 1.2 µM 1% | [1]; at 3.7 µM 3% | [1]; at 11.0 µM 8% | [1]; at 33.0 µM 29% | [1]; at 100.0 µM 62% | [2]; at 1.2 µM -2% | [2]; at 3.7 µM -3% | [2]; at 11.0 µM -2% | [2]; at 33.0 µM -2% | [2]; at 100.0 µM 2% | [3]; at 1.2 µM -1% | [3]; at 3.7 µM 0% | [3]; at 11.0 µM 3% | [3]; at 33.0 µM 12% | [3]; at 100.0 µM 31% | [4]; at 1.2 µM 0% | [4]; at 3.7 µM 3% | [4]; at 11.0 µM 15% | [4]; at 33.0 µM 28% | [4]; at 100.0 µM 36% | [5]; at 1.2 µM 2% | [5]; at 3.7 µM 11% | [5]; [16] 12% | [5]; at 11.0 µM 19% | [5]; at 33.0 µM 44% | [5]; [17] 68% | [5]; at 50.0 µM 65.3% | [6]; at 1.2 µM -10% | [6]; at 3.7 µM 1% | [6]; [16] -8% | [6]; at 11.0 µM -6% | [6]; at 33.0 µM -7% | [6]; [17] 37% | [6]; at 50.0 µM 7.8% | [6]; at 100.0 µM 19% | [7]; [16] 43% | [7]; at 50.0 µM 62.6% | [8]; at 1.2 µM -4% | [8]; at 3.7 µM -3% | [8]; at 11.0 µM -6% | [8]; at 33.0 µM -9% | [8]; at 100.0 µM -1% | [9]; [16] -45% | [9]; [17] -4% | [9]; at 50.0 µM 2.05% | [10]; at 1.2 µM -14% | [10]; at 3.7 µM -8% | [10]; [16] -16% | [10]; at 11.0 µM -5% | [10]; at 33.0 µM -9% | [10]; [17] 6% | [10]; at 50.0 µM -14.2% | [10]; at 100.0 µM -8% | [11]; at 1.2 µM -6% | [11]; at 3.7 µM 1% | [11]; at 11.0 µM -1% | [11]; at 33.0 µM -21% | [11]; at 100.0 µM -12% | [12]; at 1.2 µM 2% | [12]; at 3.7 µM 8% | [12]; at 11.0 µM 20% | [12]; at 33.0 µM 35% | [12]; at 100.0 µM 55% | [13]; [16] 16% | [13]; [17] 51% | [13]; at 50.0 µM 32.9% | [14]; at 1.2 µM 18% | [14]; at 3.7 µM 47%
active: [5]; at 100.0 µM 77% | [7]; [17] 80% | [14]; at 11.0 µM 81% | [14]; at 33.0 µM 90% | [14]; at 100.0 µM 93%

COc1ccc(C2CC(C)(N3CCCC3)Oc3cc4c(cc32)OCO4)cc1 (stereo not drawn)
inactive: [1]; at 1.2 µM 4% | [1]; at 3.7 µM 5% | [1]; at 11.0 µM 4% | [1]; at 33.0 µM 32% | [2]; at 1.2 µM -3% | [2]; at 3.7 µM -3% | [2]; at 11.0 µM -5% | [2]; at 33.0 µM -9% | [2]; at 100.0 µM 11% | [3]; at 1.2 µM 4% | [3]; at 3.7 µM 4% | [3]; at 11.0 µM 3% | [3]; at 33.0 µM 9% | [3]; at 100.0 µM -3% | [4]; at 1.2 µM -1% | [4]; at 3.7 µM -1% | [4]; at 11.0 µM -3% | [4]; at 33.0 µM -5% | [5]; at 1.2 µM 5% | [5]; at 3.7 µM 1% | [5]; [16] -7% | [5]; at 11.0 µM 0% | [5]; at 33.0 µM 37% | [5]; [17] 25% | [5]; at 50.0 µM 64.5% | [6]; at 1.2 µM -1% | [6]; at 3.7 µM -1% | [6]; [16] 11% | [6]; at 11.0 µM -4% | [6]; at 33.0 µM 1% | [6]; [17] 9% | [6]; at 50.0 µM 9.8% | [6]; at 100.0 µM 36% | [7]; [16] -6% | [7]; [17] 47% | [7]; at 50.0 µM 61.5% | [8]; at 1.2 µM 2% | [8]; at 3.7 µM -1% | [8]; at 11.0 µM -6% | [8]; at 33.0 µM 6% | [8]; at 100.0 µM 68% | [9]; [16] 8% | [9]; [17] 34% | [9]; at 50.0 µM 19.4% | [10]; at 1.2 µM 1% | [10]; at 3.7 µM 5% | [10]; [16] 22% | [10]; at 11.0 µM -21% | [10]; at 33.0 µM 22% | [10]; at 50.0 µM 41.4% | [15]; at 1.2 µM -7% | [15]; at 3.7 µM -1% | [15]; at 11.0 µM -13% | [15]; at 33.0 µM 6%
active: [1]; at 100.0 µM 94% | [4]; at 100.0 µM 85% | [5]; at 100.0 µM 92% | [10]; [17] 74% | [10]; at 100.0 µM 87% | [15]; at 100.0 µM 92%
